From PubChem BioAssay
Calls of active or inactive are those of the source.

What was measured:
[1] = tested on: Human papillomavirus type 1a protein E7 (residues 44-93); test: HPV1a E7 fragment binders on microarrays, primary screen, biochemical, small-molecule microarray, residues 44-93, 635 nm fluorescence (AID 1108); settings: small-molecule microarray binding, fluorescence 635 nm; higher = more signal;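 also: E7 fragment applied at 1 µg/mL in TBST for 1 h at 4 C; score combines spot fluorescence with its signal to noise ratio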
[2] = modulators of HCV replicon luciferase signal, primary screen, HCV replication inhibitor project, Huh7 cells, luciferase reporter (AID 1109); settings: 48 h, higher = more signal;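 also: huh7 hepatoma cells harbouring a luciferase neomycin HCV replicon reporter; luciferase luminescence as measure of HCV replicon replication; test concentration not given here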
[3] = biological target: Left-right determination factor 2 (Homo sapiens) (UniProt O00292); test: LEFTY2 binders on small-molecule microarrays, primary screen, biochemical, small-molecule microarray, 635 nm fluorescence scan (AID 1110); settings: LEFTY2 binding, higher = more signal
[4] = biological target: Calmodulin-1 (Homo sapiens) (UniProt P0DP23); test: CALM1 binders on microarrays, EGTA buffer, profiling panel, biochemical, small-molecule microarray, Cy5-labelled CALM1 (AID 1111); settings: Cy5-CALM1 binding fluorescence, higher = more signal;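 also: labelled calmodulin applied in Tris saline Tween buffer holding calcium plus EGTA and DTT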
[5] = biological target: Calmodulin-1 (Homo sapiens) (UniProt P0DP23); test: calcium-bound CALM1 binders on microarrays, profiling panel, artefact control for SMM control-protein annotation, biochemical, small-molecule microarray, Cy5-labelled CALM1, plus calcium (AID 1112); settings: Cy5-CALM1 binding fluorescence, higher = more signal;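 also: score merges spot fluorescence with signal to noise from triplicate slides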
[6] = small-molecule microarray binders of probe aWnt5a, primary screen, biochemical, biotinylated probe, 635/667 nm fluorescence (AID 1113); settings: higher = more signal;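 also: score merges 667 nm fluorescence intensity with signal-to-noise per printed feature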
[7] = small-molecule microarray binders of probe aShh, primary screen, biochemical, biotinylated probe, 635/667 nm fluorescence (AID 1114); settings: higher = more signal;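 also: probe is biotin-labelled aShh protein from a stem cell growth factor screen; measures binding of labelled protein to compounds printed on the slide; score merges feature fluorescence at 667 nm with signal-to-noise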
[8] = small-molecule microarray binders of probe aNog, primary screen, biochemical, biotinylated probe, 635/667 nm fluorescence (AID 1115); settings: higher = more signal;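 also: probe is biotinylated aNog protein used at 0.15 µg/mL for 1 h at 4 C; z-score combines 667 nm fluorescence of each spot with its signal to noise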
[9] = biological target: Torsin-1A-interacting protein 1 (Homo sapiens) (UniProt Q5JTV8); test: LAP1 binders from COS7 cell lysate, primary screen, small-molecule microarray, 635/667 nm fluorescence (AID 1116); settings: COS7-hLAP1 lysate binding, 635 nm fluorescence, higher = more signal
[10] = biological target: Alpha-bungarotoxin (Bungarus multicinctus) (UniProt P60615); test: alpha-bungarotoxin binders on microarray, profiling panel, artefact control for SMM control protein annotation, biochemical, small-molecule microarray, Alexa647 label, 635/667 nm fluorescence (AID 1117); settings: alpha-BTX-A647 binding fluorescence, higher = more signal
Albumin (Bos taurus) = Albumin (Bos taurus) (UniProt P02769); test: bovine serum albumin binders on microarray, profiling panel, artefact control for SMM control protein annotation, biochemical, small-molecule microarray, Alexa647 label, 635/667 nm fluorescence (AID 1118); settings: BSA-A647 binding, fluorescence 635 nm, higher = more signal;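 also: score merges 667 nm emission intensity and signal-to-noise per printed compound spot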
[11] = small-molecule microarray binders of probe aXIP, primary screen, biochemical, NeuroSMM set, 635/667 nm fluorescence (AID 1119); settings: higher = more signal, called active from +8 up or from −8 down;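 also: probe is the protein aXip251-270 applied at 1 µg/mL to compound-printed slides; binding of probe to printed compounds measured as 667 nm fluorescence plus signal to noise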
[12] = small-molecule binders of probe aNOTCH3, primary screen, biochemical, small-molecule microarray, 635/667 nm fluorescence (AID 1120); settings: higher = more signal;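 also: probe is a biotin-tagged antibody raised against NOTCH3 rather than NOTCH3 protein; score merges spot fluorescence near 667 nm with spot signal to noise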
[13] = small-molecule binders of probe aNOTCH2, primary screen, biochemical, small-molecule microarray, 635/667 nm fluorescence (AID 1121); settings: higher = more signal;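 also: score merges feature fluorescence read at 667 nm with its signal to noise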
[14] = biological target: Carbonic anhydrase 2 (Homo sapiens) (UniProt P00918); test: CAII small-molecule binders, profiling panel, biochemical, small-molecule microarray, Alexa647-labelled CAII (AID 1122); settings: CAII-A647 binding fluorescence, higher = more signal
[15] = COS7 lysate on small-molecule microarray, probe aHis, 635 nm (AID 1123); settings: COS7 cell lysate, fluorescence, higher = more signal;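 also: z-score combines 667nm fluorescence intensity with signal-to-noise per printed compound spot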
[16] = compound binding in COS7 lysate, probe aLAP1, primary screen, cell lysate, small-molecule microarray (AID 1124); settings: probe aLAP1, fluorescence, higher = more signal;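 also: lysate comes from COS7 cells expressing LAP1 and is applied at 0.3 µg/mL; score merges spot fluorescence near 667 nm with signal-to-noise over triplicate slides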
Sam68 (KHDRBS1) = test: Sam68 small-molecule binders, primary screen, biochemical, small-molecule microarray, 635 nm fluorescence (AID 1125); settings: small-molecule microarray binding, higher = more signal;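 also: score merges 667 nm channel intensity with signal to noise over triplicate slides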
[17] = tested on: Chordin-like protein 2 (CHRDL2); test: CHRDL2 small-molecule binders, primary screen, biochemical, small-molecule microarray, 635 nm fluorescence (AID 1126); settings: small-molecule microarray binding, fluorescence 635 nm; higher = more signal;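 also: printed compound slides probed with Chrdl2 protein at 4 µg/mL for 1 h at 4 C; score merges 667 nm emission intensity with signal to noise over three replicate slides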
[18] = biological target: Concanavalin-A (Canavalia ensiformis) (UniProt P02866); test: ConA small-molecule binders, primary screen, artefact control for SMM control protein annotation, biochemical, small-molecule microarray, Alexa647 label, 635 nm (AID 1127); settings: ConA-A647 binding fluorescence, higher = more signal;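 also: z combines 667 nm emission intensity with signal-to-noise across three replicate slides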
Chain of Concanavalin-A (Canavalia ensiformis) (P02866 whole entry, looked up): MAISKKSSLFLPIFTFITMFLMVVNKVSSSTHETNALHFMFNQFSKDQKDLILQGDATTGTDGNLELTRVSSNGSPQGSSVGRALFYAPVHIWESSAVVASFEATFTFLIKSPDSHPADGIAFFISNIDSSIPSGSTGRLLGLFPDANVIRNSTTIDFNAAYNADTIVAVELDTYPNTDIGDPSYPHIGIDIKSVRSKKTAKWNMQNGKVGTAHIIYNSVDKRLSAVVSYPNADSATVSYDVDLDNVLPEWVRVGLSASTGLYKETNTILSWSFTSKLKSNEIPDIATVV

Chain of Albumin (Bos taurus) (P02769 whole entry, looked up): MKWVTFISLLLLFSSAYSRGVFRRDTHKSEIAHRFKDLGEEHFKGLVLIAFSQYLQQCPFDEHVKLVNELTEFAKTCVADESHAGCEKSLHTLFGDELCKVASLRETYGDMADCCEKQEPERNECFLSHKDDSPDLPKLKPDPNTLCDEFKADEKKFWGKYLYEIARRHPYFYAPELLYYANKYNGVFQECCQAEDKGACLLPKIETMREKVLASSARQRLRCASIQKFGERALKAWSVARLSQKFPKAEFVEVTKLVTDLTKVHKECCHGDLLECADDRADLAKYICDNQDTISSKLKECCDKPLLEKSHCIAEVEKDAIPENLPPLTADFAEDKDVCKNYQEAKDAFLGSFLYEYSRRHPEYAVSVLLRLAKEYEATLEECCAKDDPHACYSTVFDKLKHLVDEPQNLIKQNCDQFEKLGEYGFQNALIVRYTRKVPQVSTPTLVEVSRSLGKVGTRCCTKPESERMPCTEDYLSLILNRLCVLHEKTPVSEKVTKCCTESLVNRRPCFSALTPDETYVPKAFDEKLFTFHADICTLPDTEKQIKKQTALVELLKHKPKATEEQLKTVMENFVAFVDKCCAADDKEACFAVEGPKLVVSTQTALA
Chain of Left-right determination factor 2 (Homo sapiens) (O00292 whole entry, looked up): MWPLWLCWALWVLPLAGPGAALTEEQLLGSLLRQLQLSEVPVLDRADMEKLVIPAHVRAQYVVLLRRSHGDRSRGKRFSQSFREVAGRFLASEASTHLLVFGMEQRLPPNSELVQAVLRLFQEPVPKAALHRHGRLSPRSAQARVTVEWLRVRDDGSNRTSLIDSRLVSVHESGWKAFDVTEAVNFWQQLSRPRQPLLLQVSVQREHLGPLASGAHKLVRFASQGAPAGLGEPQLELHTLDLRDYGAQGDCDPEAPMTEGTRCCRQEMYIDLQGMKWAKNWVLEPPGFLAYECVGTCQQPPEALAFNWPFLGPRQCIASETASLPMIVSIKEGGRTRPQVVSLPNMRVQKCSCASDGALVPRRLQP
Chain of Torsin-1A-interacting protein 1 (Homo sapiens) (Q5JTV8 whole entry, looked up): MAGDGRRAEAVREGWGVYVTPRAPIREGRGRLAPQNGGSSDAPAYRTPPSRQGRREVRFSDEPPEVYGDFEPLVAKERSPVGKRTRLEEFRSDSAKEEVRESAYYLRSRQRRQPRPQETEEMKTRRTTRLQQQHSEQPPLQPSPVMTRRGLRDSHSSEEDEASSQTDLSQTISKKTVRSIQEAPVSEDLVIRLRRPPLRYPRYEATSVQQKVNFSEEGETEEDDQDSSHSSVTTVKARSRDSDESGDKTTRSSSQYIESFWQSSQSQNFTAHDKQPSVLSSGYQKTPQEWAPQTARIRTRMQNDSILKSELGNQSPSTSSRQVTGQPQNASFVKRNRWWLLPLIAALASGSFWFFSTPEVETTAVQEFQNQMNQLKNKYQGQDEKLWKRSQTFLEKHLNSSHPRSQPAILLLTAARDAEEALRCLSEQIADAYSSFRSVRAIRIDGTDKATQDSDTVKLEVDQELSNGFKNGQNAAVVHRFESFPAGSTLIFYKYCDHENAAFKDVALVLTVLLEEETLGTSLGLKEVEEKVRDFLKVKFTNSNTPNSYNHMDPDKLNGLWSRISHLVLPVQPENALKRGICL
Chain of Alpha-bungarotoxin (Bungarus multicinctus) (P60615 whole entry, looked up): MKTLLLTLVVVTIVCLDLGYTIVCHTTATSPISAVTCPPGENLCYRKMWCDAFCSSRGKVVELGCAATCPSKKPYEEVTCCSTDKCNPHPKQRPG

Compound	composite z-score [1]	z-score [2]	composite z-score [3]	composite z-score [4]	composite z-score [5]	composite z-score [6]	composite z-score [7]	composite z-score [8]	composite z-score [9]	composite z-score [10]	composite z-score (Albumin (Bos taurus))	composite Z-score [11]	composite z-score [12]	composite z-score [13]	composite z-score [14]	composite z-score [15]	composite z-score [16]	composite z-score (Sam68 (KHDRBS1))	composite z-score [17]	composite z-score [18]
CO[C@H]1O[C@H](CO)[C@@H](OC(=O)Nc2cccc(F)c2)[C@H](OC(=O)Nc2ccccc2-c2ccccc2)[C@@H]1OC(=O)Nc1ccccc1-c1ccccc1	1.16	-3.61	0.343	1.95	0.283	0.0825	0.0684	-0.268	1.47	1.96	0.914	-0.116 (inactive)	0.0479	-0.0041	0.385	2.56	1	1.3	-0.262	1.23
COc1ccc([Si](C)(C)[C@H]2[C@H](CC(=O)N(CCO)Cc3ccccc3)O[C@@]3(C(=O)N(Cc4cccc(N5C(=O)c6cccc7cccc5c67)c4)c4ccccc43)[C@@H]2C)cc1	0.9	-4.25	0.45	0.847	-0.0174	-0.107	-0.165	0.0857	0.389	0.942	0.375	-0.025 (inactive)	-0.0821	-0.154	0.519	0.934	0.228	0.75	-0.108	1.09
O=C1OCCC/C=C\[C@H]2OC34C=CCN(Cn5nnc6ccccc65)C(=O)[C@H]3N(CCCO)C(=O)[C@@H]4C12 (stereo not given in full)	0.692	-1.01	-2	-0.44	0.458	-0.191	0.0952	0.574	2.11	-1.75	-1.38	-0.774 (inactive)	-0.306	-0.112	0.896	1.82	0.888	0.301	-2.21	-0.946
C=CCNC(=O)[C@H]1[C@@H]2C(=O)O[C@@H](c3ccccc3)[C@@H](c3ccccc3)N2[C@@H](c2ccc(OCCO)cc2)[C@]12C(=O)N(C(=O)OCCOC)c1ccc(C#CC3(O)CCCCCC3)cc12	1.18	-2.07	1.2	0.494	-0.12	0.0342	-0.0035	1.7	1.07	1.52	-1.02	-0.586 (inactive)	0.373	0.308	0.615	1.9	1.5	1.3	1.1	1.07
O=C1C2C=CC(C(O)CCc3ccccc3)N(Nc3ccccc3)C2C(=O)N1c1ccccc1 (stereo not given)	0.0852	0.123	-0.231	2.65	1.4	0.0797	0.382	1.11	2.2	3.09	0.861	-0.107 (inactive)	0.185	0.0278	0.65	2.82	0.899	1.3	-0.788	1.2
CC(C)NC(=O)[C@@H]1c2ccccc2C(=O)N(C2CCCCC2)[C@H]1c1ccc(CO)cc1	1.13	-1.48	0.0474	0.166	0.808	0.0279	-0.195	0.342	0.416	1.01	-0.338	-0.101 (inactive)	-0.0731	-0.0326	0.336	1.47	-0.0044	0.77	-0.329	0.661
